Laboratory results taken from PubChem BioAssay (NCI).
Several values for one entry are separate records, joined by “and”; a condition that tells them apart may be missing. Identical values can stand only once. This is part of a sample that, as a whole, favours compounds with a hit. Of some 83,000 tested, about 20% had one in any assay.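 The endpoint reported here, percent growth, reads 100 for growth as untreated, 0 for no net growth and -100 for all cells dead.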 Activity calls are given as the source filed them. How the source made its calls: active means growth percent below 10; inactive means the rest.

Each molecule was assayed on HL-60(TB) leukemia (assay: NCI-60 one-dose screen, 48 h (100 = growth as untreated, 0 = no growth, -100 = all killed)). Conditions: 10 µM unless noted.

Compound	growth
COc1ccc(C2NC(=O)C(C#N)c3c2sc2c(F)cccc32)cc1 (stereo not given)	10.5% (inactive)
O=C1OC(C(O)C(O)CO)C(O)=C1O (stereo not given)	114% (inactive) and 104% (inactive)
CCOc1ccc2cc(-c3nn(CC4CCNCC4)c4ncnc(N)c34)ccc2c1	98.1% (inactive) and 19.7% (inactive)
O=C(c1ccc(-c2nc(CSc3nc4ccccc4s3)no2)cc1)N1CCSCC1	27% (inactive)
CCCCCCCCn1ccc2cc(NC(=O)CN3CCN(c4nc(C)cc(Cl)n4)CC3)ccc21	91.1% (inactive)
CN(C)CCOc1ccc(-c2nc3ccc(-c4nc5ccc(N6CCN(C)CC6)cc5[nH]4)cc3[nH]2)cc1	72.1% (inactive)
COc1cc2cc(Oc3ccc(NC(=O)Nc4ccc(Cl)c(C(F)(F)F)c4)cc3)c(C)nc2cc1OCCN1CCCCC1	30.5% (inactive)
N#Cc1ccc(-c2ccc3c(c2)NC(=O)/C3=C\c2ccc[nH]2)cc1	101% (inactive)
OCC1C2C=CC(C2)C1CO (stereo not given)	87.5% (inactive)
O=C1C(=O)c2ccccc2C(O)=C1CCCc1ccc(C2CCCCCC2)cc1	45.6% (inactive)
COc1ccc(-n2c(-c3ccccc3)c(-c3ccccc3)c3c(SCC(=O)N/N=C/c4ccc(Cl)cc4)ncnc32)cc1	103% (inactive)
N#CC1=C(N)n2nc(-c3ccncc3)nc2NC1c1cccc2ccccc12 (stereo not given)	89.8% (inactive)
Brc1c2c(c(Br)c3ccccc13)CCCC2	91.4% (inactive)
CCC(/C=C\C(C)=O)CC	104% (inactive)
CCOC(=O)c1c2c(n3cccc(F)c13)C(=O)c1ncccc1C2=O	-25.8% (active)
O=c1c(Br)ccc(Br)cc1Br	-58.8% (active)
O=[N+]([O-])c1ccc(NS(=O)(=O)c2cc(Cl)ccc2Cl)c2ccccc12	33.4% (inactive)
CC(C)(C)n1cc(-c2ccnc(NCCCNS(=O)(=O)c3ccc(Cl)cc3)c2)c(-c2cccc(F)c2)n1	85.8% (inactive)
CC1(C)OC2C(CO[Si](C)(C)C(C)(C)C)OC(n3c(I)c(C#C[Si](C)(C)C)c(=O)[nH]c3=O)C2O1 (stereo not given)	69.5% (inactive)
COC[C@@H](C)n1c(C2CCOCC2)nc2c1C1C=C(OC)C(c3c(C)noc3C)=CC1N=C2 (stereo not given in full)	11.8% (inactive)

Compound	growth
CCOC(=O)C1=NN(c2ccccc2)C(=O)/C1=C\N1C(=O)CC(=O)NC1=S	101% (inactive)
CCCCCCCCCCCCCCCCCCNC(=O)[C@H]1CSC(c2cccs2)N1 (stereo not given in full)	-67.5% (active)
COc1ccc2nc(Cl)cc(C)c2c1	89.3% (inactive) and 9.88% (active)
O=Cc1ccccc1C(=O)O	111% (inactive)
O=C(Nc1nc(-c2ccccc2Cl)cs1)c1cc(-c2ccccc2)nc2ccc(Cl)cc12	-3.8% (active)
S=C(Nc1ccc(-c2nc(N3CCOCC3)c3cccn3n2)cc1)Nc1cccnc1	59.9% (inactive)
CCOc1ccc(Nc2nc3c(s2)C(=O)c2ccccc2C3=O)cc1	25.1% (inactive)
Cc1nssc1=S	106% (inactive)
Cc1c(-c2nc3ccc(F)cc3c(=O)[nH]2)c2ccccc2n1C	4.98% (active)
NC(N)=NN=C(c1ccccc1)c1ccccc1	-8.59% (active)
COc1ccc(-c2nnc(SCC(=O)c3ccc(Cl)cc3)o2)cc1	108% (inactive)
CCCCCCCC/C=C/CCCCCCCC1=NC(C)(C)CN1C(C)(C)CO	-59.8% (active)
O=c1c2sc3ccccc3c2nnn1-c1ccc(F)c(Cl)c1	73.7% (inactive)
COc1ccc2c(c1)O/C(=C/c1ccc(OCC(=O)c3ccccc3)cc1)C2=O	88.7% (inactive)
CCn1c2ccccc2c2cc(NC(=O)Nc3ccc([N+](=O)[O-])cc3C)ccc21	18.7% (inactive)
O=C(NCCCCNC(=O)OCc1ccc2c(Cl)cc(Cl)c(O)c2n1)OCc1ccc2c(Cl)cc(Cl)c(O)c2n1	-49.2% (active)
O=C(CNc1c(Cl)cccc1Cl)Nc1ccc(-c2nc3ccccc3s2)cc1	70.7% (inactive)
CCCc1ccnc(NS(=O)(=O)c2ccc(N)cc2)n1	24.7% (inactive)
CCCC(C)OCC(=O)O (stereo not given)	88.8% (inactive)
O=C(CSc1nnc(-c2ccc(NC(=O)c3cccnc3)cc2)o1)N[C@@H](Cc1ccc(O)cc1)C(=O)O	99.4% (inactive)
